Test results published in PubChem BioAssay (NCATS).

Columns and labels:
[1] = qHTS profiling for inhibitors of Plasmodium falciparum (3D7) proliferation (AID 743322);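 also: infected erythrocytes exposed to compound for 72 h before lysis; 100% = DMSO vehicle wells and 0% = 0.29 µM artemisinin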; conditions: P. falciparum 3D7 proliferation; at 28.7 µM (top of the series)
In short: (§1)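 Parasite DNA was quantified by SYBR Green I fluorescence (ex 485, em 535 nm) after overnight lysis in saponin/Triton buffer at room temperature. Cultures at 0.3% parasitemia and 2.5% hematocrit were first exposed to compound for 72 h at 37 C; signals were normalised to artemisinin (0.29 uM) and vehicle wells.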

[2] = qHTS profiling for inhibitors of Plasmodium falciparum (DD2) proliferation (AID 743323); conditions: lower = more inhibition; at 28.7 µM (top of the series)
In short: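 P. falciparum Dd2-infected erythrocytes (0.3% parasitemia, 2.5% hematocrit) exposed 72 h at 37 C, 5% CO2. Lysis with SYBR Green, overnight at room temperature, fluorescence 485/535 nm; normalized to 0.29 uM artemisinin and DMSO.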

[3] = qHTS profiling for inhibitors of Plasmodium falciparum (HB3) proliferation (AID 743324); conditions: Plasmodium falciparum HB3 blood-stage proliferation; at 28.7 µM (top of the series);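 also: 100% = DMSO vehicle wells and 0% = artemisinin-treated control wells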
In short: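 SYBR Green fluorescence (485 ex/535 em) of lysed cultures, incubated overnight at room temperature in the dark, quantifies parasite DNA. Infected erythrocytes at 0.3% parasitemia and 2.5% hematocrit were exposed 72 h; values normalized to DMSO and 0.29 uM artemisinin controls.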

[4] = qHTS profiling of the MIPE4 collection as inhibitors of Plasmodium falciparum (3D7) proliferation (AID 743344);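 also: scaled between DMSO vehicle wells and 0.29 µM artemisinin as full inhibition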; conditions: P. falciparum 3D7 in erythrocytes, SYBR Green DNA fluorescence, 72 h; at 28.5 µM (top of the series) unless noted
In short: as §1

[5] = qHTS profiling of the MIPE4 collection as inhibitors of Plasmodium falciparum (DD2) proliferation (AID 743345); conditions: P. falciparum Dd2 in erythrocytes, SYBR Green DNA, 72 h; at 28.5 µM (top of the series) unless noted
In short: as §1

[6] = qHTS profiling of the MIPE4 collection as inhibitors of Plasmodium falciparum (DD2) proliferation (Rep 2) (AID 743346); conditions: P. falciparum Dd2 in erythrocytes, SYBR Green DNA, 72 h; at 28.5 µM (top of the series) unless noted
In short: as §1

[7] = qHTS profiling of the MIPE4 collection as inhibitors of Plasmodium falciparum (HB3) proliferation (AID 743347);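 also: plate controls were DMSO vehicle wells for no effect and artemisinin wells for full effect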; conditions: P. falciparum HB3 in erythrocytes, SYBR Green DNA, 72 h; at 28.5 µM (top of the series) unless noted
In short: as §1

[8] = High-throughput drug toxicity screening in the BPDCN cell line Gen2.2 (AID 1224824); conditions: Gen2.2 BPDCN cells; at 45.8 µM (top of the series) unless noted;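 also: cells exposed to compounds for 48 h before reading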
In short: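 Gen2.2, 500 cells/well, phenol red-free RPMI/10% FBS/Pen-Strep; 48 h cpd, 37 °C/5% CO2; CTG lum, 15 min RT. Norm: DMSO = 100%, bortezomib 9.2 uM final = 0%.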

[9] = High-throughput drug toxicity screening in the BPDCN cell line Cal-1 (AID 1224825); conditions: Cal-1 BPDCN cell viability, qHTS; at 45.8 µM (top of the series) unless noted
In short: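 CellTiter-Glo luminescence after 48 h compound exposure; percent activity scaled with DMSO as 100% and bortezomib (9.2 uM final) as 0%. Cal-1 cells seeded at 500/well in RPMI, 10% FBS, no phenol red.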

Structure (SMILES)	remaining parasite growth % (stronger effect = lower value) [1] [%]	activity, percent of control [2] [%]	remaining proliferation (% of control), lower = more inhibition [3] [%]	parasite growth, % of DMSO control [4]	parasite growth remaining, % of DMSO control (lower = more inhibition) [5]	parasite growth, % of control (lower = inhibition) [6]	growth, % of control [7]	cell viability, % of control (lower = more cytotoxic) [8]	viability (% of control) [9]
O=C(C=Cc1c(C(=O)O)[nH]c2cc(Cl)cc(Cl)c12)Nc1ccccc1	118	103	99.1	157%	107%	159%	188%	115%	98.9%
COc1cc2ncn(-c3cc(OCc4ccccc4C(F)(F)F)c(C(N)=O)s3)c2cc1OC	18.7	43.8	13	41.3%	65%	44.3%	35.9%	43.1%	4.46%
O=C(C=Cc1cccc(S(=O)(=O)Nc2ccccc2)c1)NO	0.201	0.981	0.6	4.9% [at 57.5 µM]	6.53% [at 57.5 µM]	18.3% [at 57.5 µM]	8.45% [at 57.5 µM]	8.69% [at 92.2 µM]	3.98% [at 92.2 µM]
O=C(O)c1ccc2c(c1)nc(Nc1cccc(Cl)c1)c1ccncc12	9.86	12.2	-0.0167	6.23%	9%	9.96%	4.4%	84.5%	72.1%
C=CC(=O)Nc1cccc(Oc2nc(Nc3ccc(N4CCN(C)CC4)cc3OC)ncc2Cl)c1	5.98	12.5	6.16	10.5%	15.1%	26.7%	4.13%	8%	16.3%
C=C1C(=CC=C2CCCC3(C)[C@@H]([C@H](C)C=CC=CC(O)(CC)CC)CC[C@@H]23)C[C@@H](O)C[C@@H]1O (stereo partly specified)	65.1	71.5	20.6	17.5%	83.6%	12.7%	15%	17.9%	6.44%
Cc1cccc(C=NNc2cc(N3CCOCC3)nc(OCCc3ccccn3)n2)c1	3.29	8.46	1.85	5.56%	15.2%	11.8%	4.79%	60.1%	63.7%
O=C(O)c1ccc2cc(-c3ccc(O)c(C45CC6CC(CC(C6)C4)C5)c3)ccc2c1	5.44	10.6	-1.12	13.5%	40%	25.3%	11.7%	30.9%	7.6%
COc1cc2c(Oc3ccc(-c4cnc(Nc5ccc(F)cc5)n(C)c4=O)cc3F)ccnc2cc1OCCCN1CCOCC1	-2.59	-0.143	-1.33	6.28%	6.26%	17%	9.39%	5.93%	0.783%
Cc1ccc(C(=O)Nc2cccc(C(F)(F)F)c2)cc1-c1ccc2nc(NCCN3CCOCC3)ncc2c1	-2.64	0.812	-1.12	6.03%	7.55%	22.9%	8.15%	11.1%	5.9%
O=C(O)[C@H](Cc1c[nH]c2ccccc12)N1C(=O)c2ccccc2C1=O	105	104	85.6	99.6% [at 57.5 µM]	98.7% [at 57.5 µM]	77% [at 57.5 µM]	106% [at 57.5 µM]	151% [at 92.2 µM]	104% [at 92.2 µM]
O=C(c1ccc(Nc2nccc(-c3cc4ccccc4s3)n2)cc1)N1CCC(N2CCCC2)CC1	-2.23	-0.895	-1.21		6.27%	18.7%	4.99%	11.5%	3.16%
CC(C)(O)CCc1ccc(OCc2cc(-c3cccc(OC(F)F)c3)c3ncccc3c2)cc1	37.5	37.1	15.5		93%	102%	102%	132%	75.3%
CC1(C)OC2=C(C(=O)c3ccccc3C2=O)[C@H](NCc2ccccc2)[C@H]1O	-2.33	0.336	-1.28		7.16%	6.48%	3.94%	12%	8.3%
Cn1cncc1[C@@](N)(c1ccc(Cl)cc1)c1ccc2c(c1)c(-c1cccc(Cl)c1)cc(=O)n2C	-0.555	5.8	1.12	6.1%		20.3%	5%	3.19%	2.26%
Cn1cc(-c2[nH]c3cc(NC(=O)[C@H](N)C4CCCCC4)cc4c3c2C=NNC4=O)cn1	-2.18	-0.309	-1.93		5.92%	4.04%	2.91%	28.9%	4.56%
CC(=O)OCCN1C(=O)c2c(C)nc3ccc(S(=O)(=O)N4CCOCC4)cc3c2C1=O	96.2	97.6	103	365%	102%	86.6%	666%	69.9%	47.9%
C#Cc1cccc(Nc2ncnc3cc(OC)c(OCCCCCCC(=O)NO)cc23)c1	-1.67	0.0372	-0.395	5.53%	6.37%	11.2%	3.1%	44.2%	3.6%
CC(C)c1ccc(Cn2ccc3c4c(N)nc(NC5CC5)nc4ccc32)cc1	-2.55	-1.01	-1.47	4.63%	6.19%	15.1%	3.42%	3.92%	4.41%
